# GLP1R cytotox: qHTS of GLP-1 Receptor Inverse Agonists: Cytotox Screen. 410,000 tested, 0.13% active. HEK293 cAMP-luciferase reporter cells, luminescence, 24 h. Potency, µM (titrated, usually from 38.3 µM), without a hit: top-dose activity change, negative = inhibition, hits mostly inhibitors;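 further: loss of luciferase light is scored as toxicity; potency means the concentration at half of the fitted maximal effect; on the % scale 0 is the no-effect control and ±100 the full control effect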
#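 1536-well qHTS counterscreen of the MLSMR; 200 cells/uL, 12 h pre-incubation, 23 nL cpd, 24 h at 37 deg C 5% CO2, luciferase detection reagent, 12 min RT, luminescence. Inhibition = undesired.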
# GLP1R inv ag: qHTS of GLP-1 Receptor Inverse Agonists (Inhibition Mode) | Potency, µM (doses to about 38.3 µM), inactives show top-dose activity change, negative = inhibition, usual class: inhibitors | HEK293 GLP-1R CRE-luciferase, luminescence, 24 h; GLP-1R form is constitutively active | AID 624417, 2012 | 410,000 tested, 1.6% active; further: potency means the concentration at half of the fitted maximal effect; on the % scale 0 is the no-effect control and ±100 the full control effect; nearly all actives have a fitted effect of over 55% in size
#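 Inverse agonism was detected as reduced cAMP-driven luciferase luminescence after 24 h compound treatment. The cells were HEK293 clones expressing constitutively active human GLP-1R with the reporter. Reporter-only and GPR119 cell lines served as counterscreen controls.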
# GLP1R ag: qHTS of GLP-1 Receptor Agonists. AID 624172, 2012. 380,000 tested, 0.007% active. Potency, µM (titrated, usually from 45.6 µM), for inactives: top-dose activation, hits mostly activators. Glucagon-like peptide 1 receptor (Homo sapiens), P43220. HEK293 GLP-1R CRE-luciferase, luminescence, 4-6 h; cells express a hypersensitive GLP-1R form; further: potency means the concentration at half of the fitted maximal effect; % of control where 0% means no effect
# IDH1 R132H inh: qHTS for Inhibitors of mutant isocitrate dehydrogenase 1 (IDH1): qHTS. Potency, µM (doses to about 76.6 µM), inactives show at the top dose activity change, negative = inhibition, most hits filed as inhibitors. 390,000 tested, 0.093% active. Isocitrate dehydrogenase [NADP] cytoplasmic (Homo sapiens), O75874. AID 602179, 2012. IDH1-R132H enzyme, NADPH consumption, diaphorase/resazurin fluorescence; further: potency means the concentration at half of the fitted maximal effect; on the % scale 0 is the no-effect control and ±100 the full control effect; nearly all actives have a fitted effect of over 65% in size
#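 IDH1-R132H (0.5 ug/mL) preincubated 30 min with compound, then NADPH (0.016 mM) and alpha-KG (2 mM) added; 80 min at RT, pH 7.5. Remaining NADPH coupled via diaphorase/resazurin to fluorescence (540/590 nm); concentration-response curves normalized to no-enzyme control.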
# LDHA block: qHTS assay for inhibitors of human lactate dehydrogenase; purified LDHA, NADH/diaphorase-resazurin fluorescence; active compounds read low; activity change, % (values are at about 110 or 230 µM); 480,000 tested, 0.15% active; in the data active means activity change below about -30%; inconclusive means mostly about -25% to -30%;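 further: plate controls were DMSO wells for no effect and wells without enzyme for full effect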
#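 Remaining NADH was detected by diaphorase (0.133 mg/mL) converting 37 µM resazurin to fluorescent resorufin, read at 0 and 20 minutes. The preceding 5-minute room-temperature reaction used 2 nM LDHA, 0.2 mM sodium pyruvate and 0.06 mM NADH at pH 7.4.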
# PTHR1 agonist: qHTS for PTHR1 Agonists: Primary Screen | Parathyroid hormone/parathyroid hormone-related peptide receptor (Homo sapiens), Q03431 | HEK293 GP2 PTHR1 cells, GloSensor cAMP luminescence, 1 h | Potency, µM (doses to about 115 µM), for the others: at the top dose activation, actives largely listed as activators | 410,000 tested, 0.075% active; further: potency means the concentration at half of the fitted maximal effect; nearly all actives have a fitted effect of over 55% in size
# Target sequence (Q03431 whole entry, looked up): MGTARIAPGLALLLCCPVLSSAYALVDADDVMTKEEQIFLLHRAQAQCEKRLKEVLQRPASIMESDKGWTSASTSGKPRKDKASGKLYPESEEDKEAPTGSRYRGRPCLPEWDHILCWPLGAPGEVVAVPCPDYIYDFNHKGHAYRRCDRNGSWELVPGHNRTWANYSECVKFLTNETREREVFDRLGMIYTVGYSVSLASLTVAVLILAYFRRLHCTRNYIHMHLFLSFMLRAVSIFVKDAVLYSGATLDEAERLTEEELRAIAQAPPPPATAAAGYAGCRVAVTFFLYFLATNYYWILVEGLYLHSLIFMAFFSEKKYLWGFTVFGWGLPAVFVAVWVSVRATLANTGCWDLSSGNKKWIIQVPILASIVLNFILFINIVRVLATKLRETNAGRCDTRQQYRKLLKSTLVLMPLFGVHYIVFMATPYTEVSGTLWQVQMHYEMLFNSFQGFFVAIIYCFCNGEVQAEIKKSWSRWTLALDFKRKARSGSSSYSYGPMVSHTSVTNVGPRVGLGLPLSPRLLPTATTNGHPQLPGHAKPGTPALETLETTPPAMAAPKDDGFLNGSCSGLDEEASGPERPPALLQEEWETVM
#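 HEK-293-derived GP2 cells expressing PTHR1 and a GloSensor cAMP reporter, 3,000/well, plated overnight, given luciferin plus IBMX (each 0.5 mM as added) for 1 h at 37 °C, then compound for 1 h at 37 °C. Luminescence was read after 15 min at room temperature.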
# Numbers without * were called inactive; i = inactive; ? = inconclusive; nt = no result shown; [ ] = dose if it differs, or a comment. In the library only some 1.7% were active in any assay of this set; here they are far more common. Unless noted, the call rests on the fitted dose curve; in most records, active means well fitted curve in the direction sought with a large enough effect; inconclusive means small, poorly fitted or top-dose-only effect, or another doubt; inactive means no such curve, though single readings can be large; an effect the other way counts as inactive or inconclusive.
SMILES,GLP1R cytotox,GLP1R inv ag,GLP1R ag,IDH1 R132H inh,LDHA block,PTHR1 agonist
CCN(CC)c1ccc2cc(S(=O)(=O)c3ccc(Cl)cc3)c(=O)oc2c1,319.6%,10µM*,9.6%,-1.4%,-9.5,-3.5%
OC(COc1ccccc1)CN(CCc1ccc(Cl)cc1Cl)CC(O)COc1ccccc1 (stereo unspecified),nt,nt,nt,nt,3.5,nt
Cc1ccc(C)c(S(=O)(=O)NCC(c2ccco2)N2CCc3ccccc3C2)c1 (stereo unspecified),-13.8%,11.2µM*,10.5%,-9.0%,-1.8,-10.1%
COc1ccc(S(=O)(=O)N(C(=O)c2ccncc2)c2ccc3oc(C)c(C(C)=O)c3c2)cc1,-24.5%,3.16µM*,nt,38.1%,-5.2,-31.0%
Cc1ccccc1-c1nnn(CC(=O)N2N=C(c3cccs3)CC2c2cccs2)n1 (stereo unspecified),nt,nt,nt,nt,-1.9,nt
OCC1(CCc2ccccc2)CCN(C/C=C/c2ccccc2)CC1,-3.4%,?,5.8%,-5.0%,0.8,-20.6%
O=C(CCc1ncc(-c2ccc(F)cc2)o1)NCCN1CCOCC1,nt,nt,nt,nt,-3.6,nt
CC(C)CCCCCCNC(=S)Nc1ccc(S(=O)(=O)N2CCOCC2)cc1,?,3.55µM*,-8.7%,1.3%,-0.2,-41.7%
Cc1cc(N2CCC(C)CC2)nc(SCC(=O)c2ccccc2)n1,1.5%,3.16µM*,1.0%,0.3%,1.1,-26.6%
CC(C)C(=O)NC(Nc1ccccc1C(F)(F)F)C(Cl)(Cl)Cl (stereo unspecified),nt,nt,nt,nt,3.1,nt
O=[N+]([O-])c1ccc(C=NNc2ccccc2)cc1,-7.8%,5.01µM*,-12.7%,1.4%,-0.2,-39.8%
COc1ccc(OCC(O)CN(C2CCCCC2)C2CCCCC2)cc1 (stereo unspecified),-17.9%,?,9.4%,4.3%,-7.0,-19.0%
CCN1CCN(CCNC(=O)CCn2ccc3cc(S(=O)(=O)N4CCCCC4)ccc32)CC1,nt,nt,nt,nt,5.4,nt
COCCCN(C(=S)Nc1ccc(C)cc1Cl)C(C)c1ccncc1 (stereo unspecified),7.4%,?,-2.4%,0.9%,-1.5,-16.7%
CCOC(=O)Nc1ccc2c(CN3CCC(C(=O)OCC)CC3)cc(=O)oc2c1,nt,nt,nt,nt,6.7,nt
COc1ccc(-c2cn3c(C)c(C(=O)N4CCCc5ccccc54)sc3n2)cc1,-20.7%,8.91µM*,4.1%,-15.7%,-6.4,-49.8%
Cc1ccc(N/N=C/c2c(O)cc(C)oc2=O)cc1,-16.6%,?,-29.3%,4.4%,8.7,-5.2%
O=C(COC(=O)C12CC3CC(CC(Br)(C3)C1)C2)Nc1ccccc1[N+](=O)[O-],nt,nt,nt,nt,-1.5,nt
Cc1c(N2C(=O)/C(=C\c3ccc(N(C)C)cc3)N(C)C2=S)c(=O)n(-c2ccccc2)n1C,?,-22.4%,-5.5%,2.3%,6.0,i
CCOC(=O)c1ccc(N2C(=O)c3[nH]nc(-c4ccc(C)cc4)c3C2c2cccs2)cc1 (stereo unspecified),?,8.91µM*,-5.2%,-3.7%,-8.4,-21.1%
CN(C)/C=C\C(=O)c1cccs1,nt,nt,nt,nt,9.0,nt
CCN(CC)c1ccc(/C=C(/C#N)c2nc3ccccc3[nH]2)c(OC(C)C)c1,-11.5%,1.78µM*,13.5%,1.5%,5.5,i
Cc1ccccc1Nc1nnc(-c2ccc(C)c(S(=O)(=O)N3CCCCC3)c2)c2ccccc12,0.8%,3.16µM*,nt,-1.2%,2.2,i
COc1ccc(C2=C(C)C(=NCCCN3CCN(c4cc(Cl)ccc4C)CC3)NS2(=O)=O)cc1,-5.1%,8.91µM*,nt,-11.1%,-7.8,i
CCC(=O)N/N=C/c1ccc(OS(=O)(=O)c2ccccc2)cc1,-14.2%,-22.3%,-1.7%,0.8%,-3.1,i
SMILES,GLP1R cytotox,GLP1R inv ag,GLP1R ag,IDH1 R132H inh,LDHA block,PTHR1 agonist
CCCCc1ccc(NC(=O)CC(C)(C)C)cc1,8.2%,11.2µM*,11.8%,12.3%,-2.5,-21.4%
Cc1ccccc1N1Cc2ccccc2C1=O,-3.1%,19.2%,8.0%,-5.4%,-6.4,-3.3%
CC(C)(C)C(=O)NCC(=O)N1CCC(c2nc3ccccc3o2)CC1,nt,nt,nt,nt,11.0,nt
c1ccc2c(-c3cncc4ccccc34)cncc2c1,-6.7%,2µM*,3.7%,0.0%,-6.4,i
O=[N+]([O-])c1cccc(Nc2nc(-c3ccccc3)nc3ccccc23)c1,nt,nt,nt,nt,-1.9,nt
Cc1ccc(NC(=O)CSc2nnc(C)c(=O)n2N)c(C)c1,-11.9%,15.7%,-6.7%,1.4%,-37.5*,i
CCCCNC(=O)c1cccc(C(=O)NCCCC)n1,nt,nt,nt,nt,1.7,nt
CCC1CCCCN1C(=O)Cn1c(=O)n(-c2ccc(F)c(C)c2)c(=O)c2sccc21 (stereo unspecified),nt,nt,nt,nt,-38.8*,nt
CN(C)CCNc1nc2sc3c(c2c(=O)n1Cc1ccccc1)CCCCC3,?,1.12µM*,10.5%,-0.7%,0.5,i
Nc1nccnc1C(=O)NCc1ccc(NC(=O)c2ccco2)cc1,nt,nt,nt,nt,0.5,nt
COc1cccc(Nc2ncnc3ccc(Br)cc23)c1,-8.3%,?,13.4%,5.3%,-3.4,-64.8%
Cc1cc(C)c2[nH]c(O)c(N=NC(=S)NCC3CCCO3)c2c1 (stereo unspecified),8.91µM*,?,10.8%,0.5%,-3.8,i
CCCC1=Nc2cc(C(=O)NCCOC)ccc2Sc2ccccc21,?,2.24µM*,nt,nt,1.8,-22.0%
COc1ccc(/C=C2\SC(=S)N(CCC(=O)Nc3ccc(O)cc3)C2=O)cc1,-23.2%,-4.7%,-5.2%,1.2%,-6.2,-29.6%
Cc1ccsc1C(=O)N1CCSCC1,nt,nt,nt,nt,2.2,nt
CC(C)C(=O)NCCc1nc2ccccc2n1CCCOc1ccc(Cl)cc1,?,?,8.3%,7.1%,-2.1,-19.9%[57.5 µM]
CC(C)NC(=S)N/N=C/c1c[nH]c2ccccc12,10µM*,?,21.2%,-0.4%,-1.4,-12.6%
